Source: PubChem BioAssay AID1347041 (National Center for Advancing Translational Sciences (NCATS), 2019)
Several values for one entry are separate records, joined by “and”; a condition that tells them apart may be missing. Equal values may be shown once. Hit rate of the full screen: of about 480,000 compounds, about 740 (0.15%) were called active. The sample holds actives, similar compounds and a random draw of the others, so the mix is not that of the screen. No stated cut-off is given here; in the data, active means activity change below about -30%; inconclusive means mostly about -25% to -30%; inactive means weaker than that. Some compounds were tested as several samples or in several runs, with calls that do not always agree.
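Further: values are at about 110 or 230 µM; plate controls were DMSO wells for no effect and wells without enzyme for full effect.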

These compounds were tested against L-lactate dehydrogenase A chain (Homo sapiens) (UniProt P00338) (assay: qHTS assay for inhibitors of human lactate dehydrogenase). Settings: purified LDHA, NADH/diaphorase-resazurin fluorescence; stronger effect = lower value.
In short: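 Remaining NADH was detected by diaphorase (0.133 mg/mL) converting 37 µM resazurin to fluorescent resorufin, read at 0 and 20 minutes. The preceding 5-minute room-temperature reaction used 2 nM LDHA, 0.2 mM sodium pyruvate and 0.06 mM NADH at pH 7.4.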
With COc1ccc(-c2csc(-c3cc4c([nH]c3=O)CC(c3ccco3)CC4=O)n2)cc1F (stereo unspecified) the activity change was 6.35% (inactive).
For CCCn1c(N2CCN(C(=O)c3cccc(OC)c3)CC2)nc2sc3c(c2c1=O)CCCC3, the activity change was -1.23% (inactive).
With Cn1c(SCC(=O)Nc2cccc(F)c2)nc2c(=O)[nH]cnc21 the activity change was 11% (inactive).
In the case of O=C(O)COCCOCC(=O)O, the activity change is reported as -30% (active).
In the case of O=C(CSc1nnnn1C1CCCC1)N1CCCC1c1ccc2c(c1)OCCCO2 (stereo unspecified), the activity change is reported as -4.78% (inactive).
For COc1ccc(Br)cc1/C=C1\Cc2ccccc2C1=O, the activity change was 0.293% (inactive).
With c1ccc(Oc2ncnc3scc(-c4ccc(-c5ccccc5)cc4)c23)cc1 the activity change was 2.38% (inactive).
In the case of Fc1cccc(Cl)c1CNc1ccc(Cl)cc1, the activity change is reported as 11.8% (inactive).
With Cc1cccc(/C=C/C(=O)c2cccs2)c1 the activity change was 7.28% (inactive).
For O=C(O)CCC(=O)Nc1ccc2c(C(C(=O)O)N3CCN(c4ccccc4)CC3)c[nH]c2c1 (stereo unspecified), the activity change was -5.22% (inactive).
In the case of Oc1c(Cl)cc(Cl)c(Cl)c1Cc1c(O)c(Cl)cc(Cl)c1Cl, the activity change is reported as -106% (active).
In the case of CCOC(=O)c1cc(S(=O)(=O)Nc2cccc(C)c2C)[nH]n1, the activity change is reported as -1.21% (inactive).
In the case of CC(=O)c1ccc(S(=O)(=O)NCc2nnnn2-c2ccccc2)cc1, the activity change is reported as -5.01% (inactive).
For FC(F)(F)c1ccc(Cl)c(N/N=C/c2c(Cl)cccc2Cl)c1, the activity change was -0.292% (inactive).
For C=CCOc1ccc(NC(C)=O)cc1, the activity change was 8.6% (inactive).
O=C(C(c1ccccc1)N1CCN(S(=O)(=O)c2cccs2)CC1)N1CCCCC1 (stereo unspecified) was tested, and the activity change was 1.33% (inactive).
For O=C(CCc1nc(-c2ccccc2)no1)N1CCc2sccc2C1c1cccs1 (stereo unspecified), the activity change was 9.21% (inactive).
For Cc1cc(C)n2ncc(-c3noc(C(=O)NC4CCCC4)n3)c2n1, the activity change was -0.0013% (inactive).
Cc1nc(-c2ccc(F)cc2)c(CC(=O)N2CCN(S(=O)(=O)c3ccc(F)cc3)CC2)s1 was tested, and the activity change was 7.31% (inactive) and -4.86% (inactive).
With CCCCCCCCCOc1ccc(C(=O)c2ccccc2)cc1 the activity change was 2.28% (inactive).
With C/C(=N\NC(=O)c1ccc(C(C)(C)C)cc1)C(C)C the activity change was 11.2% (inactive).
For COc1ccc(Oc2c(C)oc3cc(OCC(=O)N4CCC(C(N)=O)CC4)ccc3c2=O)cc1, the activity change was -1.42% (inactive).
With CCCCn1c(=O)[nH]c(=O)c2c1nc(COC(=O)C1(C#N)CCCC1)n2C the activity change was -5.02% (inactive).
In the case of O=C(NN=Cc1ccccc1O)NN=Cc1ccccc1O, the activity change is reported as -72% (active).
In the case of O=C(NC1CCCC1)c1nc(-c2cccc3[nH]ccc23)no1, the activity change is reported as -3.9% (inactive).
With Cc1cc2oc(=O)cc(CN3CCCCCCC3)c2cc1C the activity change was 3.97% (inactive).
Cc1ccc(-c2nnn(Cc3csc(-c4ccccc4Cl)n3)n2)cc1 was tested, and the activity change was -3.25% (inactive).
Cc1cc(N2CCC(C)CC2)n2nc(-c3ccccc3)nc2n1 was tested, and the activity change was 7.05% (inactive).
For CCCc1cc(=O)oc2cc(OC(C)C(=O)Nc3cccc(C(C)=O)c3)ccc12 (stereo unspecified), the activity change was 1.35% (inactive).
COC(=O)c1ccc(C2C(C#N)=C(N)Oc3c2ccc2ccccc32)cc1 (stereo unspecified) was tested, and the activity change was -5.14% (inactive).
With Fc1ccc(OCc2nn3c(CSc4ccccc4)nnc3s2)cc1 the activity change was -2.81% (inactive).
In the case of CCCn1c(SC(C)C(=O)c2ccc(Cl)cc2)n[nH]c1=O (stereo unspecified), the activity change is reported as 1.73% (inactive).
For CC1CCCN(CCOCCOc2ccccc2-c2ccccc2)C1 (stereo unspecified), the activity change was -8.67% (inactive).
CCc1nc(C#N)c(NCC(c2cccs2)N2CCOCC2)o1 (stereo unspecified) was tested, and the activity change was 4.58% (inactive).
For CCOc1ccccc1N(CC)C(=O)Cc1noc2ccccc12, the activity change was 1.93% (inactive).
With N=C(N)CCl the activity change was 0.754% (inactive).
In the case of COc1ccc(NC(=O)CN(C)C(=O)c2nc(-c3ccccc3)oc2C)cc1, the activity change is reported as 7.53% (inactive).
In the case of c1ccc(COc2ccc(CNc3ccccc3)cc2)cc1, the activity change is reported as -2.65% (inactive).
In the case of Cc1nc2cc(NC(=O)COc3ccccc3C(C)(C)C)ccc2o1, the activity change is reported as 3.35% (inactive).
In the case of Cc1cc(CNC(=O)NCc2coc(-c3cccs3)n2)ccc1F, the activity change is reported as -5.62% (inactive).
In the case of COc1ccc(NC(=O)c2cnn3c2NC(C(=O)O)=CC3c2ccc(F)cc2)cc1 (stereo unspecified), the activity change is reported as 18.2% (inactive).
For O=C(NC1(C(F)(F)F)C(=O)Nc2c1c(=O)[nH]c(=O)n2Cc1ccco1)c1ccco1 (stereo unspecified), the activity change was -33.9% (active).
For CCN(CC(=O)Nc1ccc(S(=O)(=O)N2CCCC2)cc1)CC(=O)Nc1cccc(OC)c1, the activity change was -38.2% (active).
For CCCn1nc(C(=O)Nc2ccc(OC)c(NC(C)=O)c2)c2ccccc2c1=O, the activity change was -2.1% (inactive).
For N#C/C(=C/c1ccccc1)c1ccc(C(F)(F)F)cn1, the activity change was -3.61% (inactive).
In the case of O=C(c1ccc[nH]1)c1cc2cc(Br)ccc2o1, the activity change is reported as -2.8% (inactive).
For COc1ccc(C(=O)Nc2oc3ccc(Cl)cc3c(=O)c2-c2ccc3c(c2)OCO3)cc1, the activity change was -4.91% (inactive).
For O=C(N/N=C/c1ccccc1OCCOc1ccc([N+](=O)[O-])cc1)Nc1ccccc1, the activity change was -7.59% (inactive).
With CCNC(=O)CN1CCN(C(C(=O)O)c2c[nH]c3ccc(OCc4ccccc4)cc23)CC1 (stereo unspecified) the activity change was -6.48% (inactive).
For O=C1CN(CC(=O)Nc2c(Cl)cc(Cl)cc2Cl)CCN1, the activity change was -9.74% (inactive).
In the case of COc1cccc(-c2c(NC(=O)c3ccc(Cl)cc3)oc3ccccc3c2=O)c1, the activity change is reported as -5.8% (inactive).
In the case of Cn1c(=O)n(C)c2cc(SCc3ccco3)c(NC(=O)c3ccc(C(C)(C)C)cc3)cc21, the activity change is reported as -5.57% (inactive).
In the case of Cc1ccc(/C=C(/C#N)C(=O)c2ccsc2)cc1C, the activity change is reported as 4.55% (inactive).
With CSc1nnc([C@H](CC(C)C)NC(=O)OC(C)(C)C)o1 the activity change was -6.07% (inactive).
With O=C1CCCC2=C1C(c1cccnc1)CC(=O)N2c1ccccc1C(F)(F)F (stereo unspecified) the activity change was 0.301% (inactive).
For Cc1cc2nc(/C(C#N)=C/c3ccccc3)[nH]c2cc1C, the activity change was 9.89% (inactive).
For Cc1nc2nc(CN)nn2c(C)c1CCC(=O)NC1CCCCC1, the activity change was 10.1% (inactive).
In the case of CCCCCn1c(SCc2ccc(C)cc2)nc2c1c(=O)[nH]c(=O)n2C, the activity change is reported as -21.4% (inactive).
With O=C(CN1CCN(CC(=O)c2c[nH]c3ccccc23)CC1)NC1CC1 the activity change was 0.902% (inactive).
In the case of O=C(N/N=C/c1ccccc1Cl)c1ccc(Cl)s1, the activity change is reported as 5.95% (inactive).
In the case of CC(=O)Nc1cccc(NC(=O)c2cnn(-c3ccccc3F)c2C(F)(F)F)c1C, the activity change is reported as 9.39% (inactive).
For O=C(O)Cc1ccc(F)c2ccccc12, the activity change was 2.09% (inactive).
In the case of COc1ccc(OCCOC(=O)c2nn(C)c(=O)c3ccccc23)cc1, the activity change is reported as 0.361% (inactive).
CC(Sc1nc2cc(S(=O)(=O)N3CCCCC3)ccc2o1)C(=O)Nc1cccc(Cl)c1 (stereo unspecified) was tested, and the activity change was 6.97% (inactive).
For COc1ccccc1CCNC(=O)CSc1ccc(-c2ccccn2)nn1, the activity change was 8.88% (inactive).
With O=C(COc1ccccc1F)OCc1cc(=O)n2nc(C3CCCCC3)sc2n1 the activity change was -0.186% (inactive) and -35% (active).
For CCn1c(SCc2ccc(F)cc2Cl)nnc1-c1ccccn1, the activity change was -9.31% (inactive).
With Cc1ccc(-c2ccccc2N)cc1 the activity change was -2.5% (inactive).
In the case of CCCNc1c(NS(=O)(=O)c2ccc(F)c(F)c2)c(=O)oc2ccccc12, the activity change is reported as 0.151% (inactive).
For COc1ccc2oc(=O)c(S(=O)(=O)N3CCCCCC3)cc2c1, the activity change was -6.37% (inactive).
O=C(Nc1ccc(N2CCOCC2)cc1)c1ccc2c(c1)S(=O)(=O)c1ccccc1C2=O was tested, and the activity change was 0.869% (inactive).
